Screening results from PubChem BioAssay.
Hits are enriched below; roughly 2.5% of the tested compounds scored in any of these assays.
MEKK2wt PB1 HTS – raises or lowers MEK5 binding to wildtype human MEKK2 PB1 domain; 290,000 tested, 1.1% active; bead flow cytometry, Alexa488-MEK5 binding to MEKK2 WT; actives lie on both sides; binding response (% of control), % at 10 µM; Q9Y2U5; AID 1531; in the data active = binding response below about 67% or above about 130%
GRK2 aptamer HTS – inhibitors of human GRK2 displacing RNA aptamer; 330,000 tested, 0.59% active; P25098; bead flow cytometry, FAM-aptamer displacement from GRK2; inhibition of aptamer binding, % at 10 µM;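 active = inhibition of aptamer binding above 40%, roughly 3 SD of noise, on plates passing a quality check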;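 also: median bead fluorescence of bound FAM aptamer so fluorescent compounds give negative values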
MEKK2mut PB1 HTS – signal of MEK5 binding to mutant human MEKK2 PB1 domain. percent response, % at 10 µM. AID 1530. bead flow cytometry, Alexa488-MEK5 binding to MEKK2 mutant. 290,000 tested, 0.35% active; in the data active = percent response above about 24%, passing the limit was not always enough
MEKK3 PB1 HTS – modulators (inhibitors or enhancers) of MEK5 binding to human MEKK3 PB1 domain | binding response (% of control), % at 10 µM | bead-based flow cytometry, Alexa488-MEK5 binding to MEKK3; actives lie on both sides; 0 = blocked by unlabeled MEK5, 100 = vehicle | 290,000 tested, 1.4% active | Q99759 | AID 1529;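 active = binding response more than 3 SD above or below the average of its plate-row segment, actives on both sides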;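 also: Alexa488 bead fluorescence after subtracting the streptavidin-only scavenger bead signal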
Target sequence (Q99759 whole entry, looked up, the tested form may be a part): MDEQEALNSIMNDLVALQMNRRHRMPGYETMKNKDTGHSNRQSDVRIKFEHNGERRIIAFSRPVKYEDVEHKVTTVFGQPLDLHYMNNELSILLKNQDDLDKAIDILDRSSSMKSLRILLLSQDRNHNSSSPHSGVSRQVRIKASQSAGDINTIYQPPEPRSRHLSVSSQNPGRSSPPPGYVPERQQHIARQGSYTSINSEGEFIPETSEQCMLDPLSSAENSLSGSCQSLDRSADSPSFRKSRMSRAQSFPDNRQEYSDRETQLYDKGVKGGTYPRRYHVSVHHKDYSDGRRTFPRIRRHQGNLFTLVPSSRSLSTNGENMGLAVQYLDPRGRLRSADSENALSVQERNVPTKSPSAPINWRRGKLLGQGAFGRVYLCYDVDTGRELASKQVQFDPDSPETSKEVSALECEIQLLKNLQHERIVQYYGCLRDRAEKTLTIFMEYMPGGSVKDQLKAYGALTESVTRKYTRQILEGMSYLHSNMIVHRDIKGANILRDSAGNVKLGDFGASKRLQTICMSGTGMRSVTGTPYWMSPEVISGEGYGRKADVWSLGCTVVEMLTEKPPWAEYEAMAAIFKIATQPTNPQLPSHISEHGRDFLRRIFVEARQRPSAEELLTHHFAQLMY
MEKK2wt confirm – raises or lowers MEK5 binding to wildtype human MEKK2, retest; shares compounds with MEKK3 PB1 HTS; bead flow cytometry, Alexa488-MEK5 binding to MEKK2 WT; actives lie on both sides; binding response (% of control), % at 10 µM; 5,900 tested, 2.4% active; in the data active = binding response below about 16% or above about 210%; inactive = in between
MEKK2mut-MEK5 – signal of MEK5 binding to mutant human MEKK2, retest. shares compounds with MEKK3 PB1 HTS. percent response, % at 10 µM. AID 1893. 5,900 tested, 2% active. bead flow cytometry, Alexa488-MEK5 binding to MEKK2 mutant; in the data active = percent response mostly above about 71%, no sharp cut-off; inactive = mostly below about 38%;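 also: higher means compound restores mutant binding toward wildtype level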
MEKK3 confirm – confirmation of inhibitors of MEK5 binding to human MEKK3; binding response (% of control), % at 10 µM; 5,900 tested, 1.8% active; shares compounds with MEKK3 PB1 HTS; bead flow cytometry, Alexa488-MEK5 binding to MEKK3; stronger effect = lower value; AID 1894;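 active = binding response below 72% of control, or above a set upper limit, though filed actives all read lower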
Each line names hits and unclear results; the compound was inactive in the other large screens (follow-up assays come after a bar, where shown); [ ] = dose if it differs, or a comment.

C#CCOCCOCCOCCNc1nc(N2CCN(C(=O)[C@H]([C@@H](C)CC)n3cc(CCCN=C(N)N)nn3)CC2)nc(N2CCN(C(=O)[C@H]([C@@H](C)CC)n3cc(CCCN=C(N)N)nn3)CC2)n1	MEKK2wt PB1 HTS 164.0 (no result: GRK2 aptamer HTS) | MEKK2wt confirm inactive | MEKK2mut-MEK5 inactive | MEKK3 confirm inactive
CCNc1ccc(C(=O)OCC(=O)NC(=O)NCC(C)C)cc1[N+](=O)[O-]	none
COc1ccc2[nH]c(C)c(CCNC(=S)Nc3ccc(F)cc3)c2c1	none
CCOC(=O)c1c(CN2CCN(CC#N)CC2)n(C)c2cc(Br)c(OC)cc12	none
CCN(CC(=O)NCc1ccc(Cl)cc1)C(=O)CSc1cc(C)ccc1C	none (no result: MEKK2wt PB1 HTS, MEKK2mut PB1 HTS, MEKK3 PB1 HTS)
C#CCn1cc(C=C2C(=O)c3ccccc3C2=O)c2ccccc21	MEKK3 PB1 HTS 36[inhibitor] (no result: GRK2 aptamer HTS) | MEKK2wt confirm inactive | MEKK2mut-MEK5 inactive | MEKK3 confirm inactive
CCN(CC)CCC(c1ccc(N(C)C)cc1)c1c(OC)cc(OC)c2c(-c3ccccc3)cc(=O)oc12 (stereo not drawn)	MEKK2wt PB1 HTS 178.0, MEKK2mut PB1 HTS 25.0 | MEKK2wt confirm inactive | MEKK2mut-MEK5 inactive | MEKK3 confirm inactive
Cc1ccc(C(=O)C2(C)C3c4cc(Br)ccc4OC(=O)C32C(=O)c2ccco2)cc1 (stereo not drawn)	MEKK2wt PB1 HTS 39.0[inhibitor], MEKK3 PB1 HTS 24.0[inhibitor] | MEKK2wt confirm inactive | MEKK2mut-MEK5 inactive | MEKK3 confirm inactive
O=C(O)CSc1nnc(-c2ccccc2)o1	none
COC(=O)CNc1nc(C2CC2)nc2c1nnn2Cc1ccccc1Cl	none
COc1ccc2cc(CCNC(=O)C3CC3)c(=O)[nH]c2c1	none (no result: MEKK2wt PB1 HTS, MEKK2mut PB1 HTS, MEKK3 PB1 HTS)
Cc1ccc(NC(=O)C(SCC(=O)O)c2ccccc2)cc1C (stereo not drawn)	none
CC(C)(C=O)C1=CC(=O)c2ccccc2C1=O	MEKK3 PB1 HTS 154.0 | MEKK2wt confirm inactive | MEKK2mut-MEK5 inactive | MEKK3 confirm inactive
COc1ccc(Cl)cc1NC(=O)NCC1CCN(C(=O)OC(C)(C)C)CC1	MEKK3 PB1 HTS 128 | MEKK2wt confirm inactive | MEKK2mut-MEK5 inactive | MEKK3 confirm inactive
CSc1ccc(CNC(=O)C2CCC(=O)N(Cc3cccc(F)c3)C2)cc1 (stereo not drawn)	none
Cc1ccc2[nH]c(=O)c(CN(CCCO)S(=O)(=O)c3cccc4nsnc34)cc2c1	none
CC(NC(=O)COC(=O)c1ccc(N2CCCC2=O)cc1)c1ccc(F)cc1 (stereo not drawn)	none (no result: MEKK2wt PB1 HTS, MEKK2mut PB1 HTS, MEKK3 PB1 HTS)
C/C(=N/NC(=O)c1sc(NS(=O)(=O)c2ccccc2)nc1C)c1ccc(F)cc1	MEKK3 PB1 HTS 153 | MEKK2wt confirm inactive | MEKK2mut-MEK5 inactive | MEKK3 confirm inactive
COc1ccc(N(CC(=O)NCCSc2ccccn2)S(=O)(=O)c2ccccc2)cc1Cl	none
Cc1ccc(Oc2nc3ccccn3c(=O)c2/C=C(\C#N)C(=O)Nc2c(C)n(C)n(-c3ccccc3)c2=O)c(C)c1	MEKK3 PB1 HTS 74[inhibitor] | MEKK2wt confirm inactive | MEKK2mut-MEK5 inactive | MEKK3 confirm inactive
O=C(CN(c1cccc([N+](=O)[O-])c1)S(=O)(=O)c1ccccc1)N(Cc1ccccc1)Cc1ccccc1	MEKK3 PB1 HTS 137.0 | MEKK2wt confirm inactive | MEKK2mut-MEK5 inactive | MEKK3 confirm inactive
C/C=C/C=C/C(=O)N1CC2(CC(c3cccc(NC(=O)/C=C/C)c3)=NO2)C[C@@H]1C(N)=O (stereo partly drawn)	none
COc1ccc(C(C(=O)NC2CCCC2)N(C(=O)c2ccoc2C)c2ccccc2)cc1 (stereo not drawn)	MEKK3 PB1 HTS 137 | MEKK2wt confirm inactive | MEKK2mut-MEK5 inactive | MEKK3 confirm inactive
O=C(NC1CCCCC1)C1CCCN(S(=O)(=O)c2cccc3cccnc23)C1 (stereo not drawn)	MEKK3 PB1 HTS 129 | MEKK2wt confirm inactive | MEKK2mut-MEK5 inactive | MEKK3 confirm inactive
CC(Sc1ccc(Cl)cc1)C(=O)Nc1ccc2c(c1)OCO2 (stereo not drawn)	none
O=C(O)c1ccc(/C=N/NC(=O)C2CC2(c2ccccc2)c2ccccc2)cc1 (stereo not drawn)	MEKK3 PB1 HTS 153 | MEKK2wt confirm inactive | MEKK2mut-MEK5 inactive | MEKK3 confirm inactive
O=C(CSc1cccc[n+]1[O-])Nc1ccc2c(c1)OCO2	MEKK3 PB1 HTS 71.0[inhibitor] | MEKK2wt confirm inactive | MEKK2mut-MEK5 inactive | MEKK3 confirm inactive
Cc1c(CCOC(=O)C2C3CC4CC(C3)CC2C4)sc[n+]1CC(=O)c1ccc(Br)cc1 (stereo not drawn)	MEKK2wt PB1 HTS 157 | MEKK2wt confirm inactive | MEKK2mut-MEK5 inactive | MEKK3 confirm inactive
COc1ccc(C(O)P(=O)(OC(C)C)c2ccc(N(C)C)cc2)c(OC)c1 (stereo not drawn)	none
CCCCN(CC)CCNC(=O)c1nn(-c2ccc(OC)cc2)c(=O)c2c1c1ccccc1n2C	MEKK2wt PB1 HTS 144 | MEKK2wt confirm inactive | MEKK2mut-MEK5 inactive | MEKK3 confirm inactive
CCOC(=O)C1(CCOc2ccccc2)CCN(Cc2cccc3c2OCO3)CC1	none
CCc1cccc(NC(=O)C2CCCN2S(=O)(=O)c2ccc3c(c2)n(C)c(=O)c(=O)n3C)c1 (stereo not drawn)	MEKK3 PB1 HTS 71[inhibitor] | MEKK2wt confirm inactive | MEKK2mut-MEK5 inactive | MEKK3 confirm inactive
COc1ccc(CCN2C(=NC(=O)CC(C)C)SC3CS(=O)(=O)CC32)cc1 (stereo not drawn)	none
COC(=O)CCC(=O)OC1(C)C(=O)C=C2C=C(C3CC3)N(CCCCO)C=C2C1=O (stereo not drawn)	MEKK2wt PB1 HTS 141 | MEKK2wt confirm inactive | MEKK2mut-MEK5 inactive | MEKK3 confirm inactive
CC(C)Oc1ccc(C(=O)Nc2ccc(N3CCCC3)cc2)cc1	none
CCN(CC)S(=O)(=O)c1cc(C(=O)OCC(=O)Nc2cccc(C)c2C)ccc1F	MEKK3 PB1 HTS 129 | MEKK2wt confirm inactive | MEKK2mut-MEK5 inactive | MEKK3 confirm inactive
O=C(CNC(=O)c1ccco1)N/N=C/c1cc(Br)ccc1O	none
CCC1Oc2ccc(C)cc2N(CC(=O)NCCN2CCCCCC2)C1=O (stereo not drawn)	MEKK2wt PB1 HTS 137 | MEKK2wt confirm inactive | MEKK2mut-MEK5 inactive | MEKK3 confirm inactive
C=CCN1CCN(C(c2cccc(OC)c2OC)c2nnnn2CCC(C)C)CC1 (stereo not drawn)	none
O=C(CSc1cccc(C(F)(F)F)c1)NC(=O)c1ccccc1	MEKK3 PB1 HTS 146 | MEKK2wt confirm inactive | MEKK2mut-MEK5 inactive | MEKK3 confirm inactive
Cc1ccn2c(CNCCn3nc(C)cc3C)c(C(=O)N3CCCCCC3)nc2c1	none
CCCCSc1cc(=O)[nH]c(N)n1	MEKK3 PB1 HTS 70.0[inhibitor] | MEKK2wt confirm inactive | MEKK2mut-MEK5 inactive | MEKK3 confirm inactive
Cc1nn(CC(=O)NC(C)C)c(C)c1[N+](=O)[O-]	MEKK3 PB1 HTS 69[inhibitor] | MEKK2wt confirm inactive | MEKK2mut-MEK5 inactive | MEKK3 confirm inactive
CCN(CC)CCN(Cc1cc2cc3c(cc2[nH]c1=O)OCO3)C(=S)NCCCN(C)C	none
N#Cc1nc(COc2ccc(-c3ccccc3)cc2)oc1NCCCN1CCOCC1	MEKK2wt PB1 HTS 140 | MEKK2wt confirm inactive | MEKK2mut-MEK5 inactive | MEKK3 confirm inactive
CCC(O)(CC)C(=O)N/N=C/c1cc(Br)cc(Br)c1O	MEKK3 PB1 HTS 134 | MEKK2wt confirm inactive | MEKK2mut-MEK5 inactive | MEKK3 confirm inactive
OCCNc1nc2ccccc2n1CC(O)c1ccccc1 (stereo not drawn)	none
Cc1ccc(NC(=S)N(CCN2CCCCC2)Cc2ccco2)cc1	none
CCOC(=O)c1cc(C#N)c(SCC(=O)c2cc(C#N)c(SC)nc2C)nc1C	none (no result: MEKK2wt PB1 HTS, MEKK2mut PB1 HTS, MEKK3 PB1 HTS)
